Assay outcomes (PubChem)
Most compounds without a hit are left out; they make up all but 6.2% or so of the library.
VP16 counter – VP16 counterscreen qHTS for inhibitors of ROR gamma transcriptional activity. Drosophila S2 Gal4-VP16 UAS-luciferase, luminescence, 20 h. 310,000 compounds, 3.5% hits. Potency, µM (doses to about 53.6 µM), for inactives: at the top dose activity, negative = inhibition, usual class: inhibitors;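 note: Gal4-VP16 expression switched on by copper sulfate through the metallothionein promoter; nearly all actives have a fitted effect of over 50% in size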
KinaseGlo FLuc – Counterscreen for Luciferase (Kinase-Glo TM) Inhibition; Luciferin 4-monooxygenase (Photuris pensylvanica), Q27757; Kinase-Glo luciferase, ATP luminescence, 8 min; Potency, µM (highest dose often 38.3 µM), for inactives: top-dose activity change, negative = inhibition, hits mostly inhibitors; 200,000 compounds, 0.28% hits; AID 1379, 2008; note: nearly all actives have a fitted effect of over 60% in size
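Recombinant Kinase-Glo luciferase, 10 uM ATP (linear range), luciferin; imidazole pH 7.2 / KCl / MgCl2 / Tween / BSA buffer; 8 min RT; luminescence.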
RORg inh – qHTS for inhibitors of ROR gamma transcriptional activity. Potency, µM (highest dose often 53.6 µM), for the others: at the highest dose activity change, negative = inhibition, most hits filed as inhibitors. Nuclear receptor ROR-gamma (Mus musculus), P51450. Drosophila S2 Gal4-RORgamma UAS-luciferase reporter, 20 h. 310,000 compounds, 5.4% hits; note: nearly all actives have a fitted effect of over 60% in size
Target sequence (P51450 whole entry, looked up, the tested form may be a part): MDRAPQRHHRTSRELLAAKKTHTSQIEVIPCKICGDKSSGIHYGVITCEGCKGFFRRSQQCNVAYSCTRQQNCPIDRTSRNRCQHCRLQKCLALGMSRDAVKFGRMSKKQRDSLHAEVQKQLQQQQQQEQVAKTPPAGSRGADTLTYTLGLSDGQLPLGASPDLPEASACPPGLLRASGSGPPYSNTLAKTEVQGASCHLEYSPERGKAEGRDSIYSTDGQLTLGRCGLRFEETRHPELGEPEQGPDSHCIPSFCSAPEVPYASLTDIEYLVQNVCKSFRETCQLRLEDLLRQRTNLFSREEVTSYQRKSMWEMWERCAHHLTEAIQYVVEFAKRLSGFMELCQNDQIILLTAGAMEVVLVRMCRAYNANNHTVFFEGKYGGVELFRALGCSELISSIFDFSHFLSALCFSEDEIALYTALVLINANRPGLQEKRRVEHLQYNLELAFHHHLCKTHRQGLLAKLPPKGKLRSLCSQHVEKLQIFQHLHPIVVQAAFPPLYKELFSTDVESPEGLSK
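Stable Schneider cell line, Gal4 DNA-binding domain fused to ROR gamma, UAS-luciferase. Cmpd 1 hr RT → CuSO4 700 uM final → 20 hr RT → luciferase reagent 10 min → luminescence.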
* hit, by the source's call; u = inconclusive; x = no result shown; [ ] = dose if it differs, or a comment. Calls come from the whole dose curve; as a rule, active = well fitted curve in the direction sought with a large enough effect; inconclusive = small, poorly fitted or top-dose-only effect, or another doubt; inactive = no such curve, though single readings can be large; an effect the other way counts as inactive or inconclusive. % is set by controls: 0 for no effect and ±100 for the full control effect; potency is the fitted concentration of half-maximal effect.

SMILES | VP16 counter | KinaseGlo FLuc | RORg inh
COc1ccccc1NC(=O)N(Cc1cccs1)Cc1cc2cc3c(cc2[nH]c1=O)OCO3 | -7.1% | -1.1% | u
CSc1sc(C(=O)O)c(C)c1C(C)=O | -0.4% | 3.4% | 1.9%
COc1ccc(CNC(=O)C2CCCN2S(=O)(=O)c2ccccc2)cc1 (stereo not drawn) | -1.6% | -4.9% | -2.6%
CCC(=O)c1ccc(N2CCN(C(=O)c3ccccc3F)CC2)c(F)c1 | -13.9%[10 µM] | 1.0% | 19.2%
CCCn1c(CNC(=O)c2ccccc2)nc2ccccc21 | -2.3% | 1.6% | 10µM*
O=C1c2ccccc2NC(c2ccc(Cl)cc2Cl)N1O (stereo not drawn) | 10µM* | -0.9% | 3.55µM*
CCOC(=O)CNC(=O)CSc1nc2c(C)cccc2cc1CC | -4.4% | 2.0% | -19.6%
CCCCCCCCCCCCCCCC(=O)NC(C)C(=O)O (stereo not drawn) | 0.2% | 0.3% | -1.0%
N#CC1CC(c2ccccc2)Nc2cc(Cl)ccc2N1 (stereo not drawn) | -2.0% | x | u
C=CCN(CC=C)CCCOc1ccc(C)cc1OC | 5.5% | -2.4% | -25.2%
Cc1cccc(C)c1OCC(=O)N1CCc2ccccc2C1 | 1.6% | x | -7.9%
COC(=O)c1c(NC(=O)c2nc3ccccc3s2)sc2c1CCN(C(C)=O)C2 | -1.9% | 1.9% | 36.5%
Cc1ccc([N+](=O)[O-])cc1NC(=O)CCc1ccccc1 | -11.6% | -0.5% | 5.5%
c1ccc(Cn2c(NCc3ccncc3)nc3ccccc32)cc1 | -20.7% | 0.0% | 2.1%
O=C(CSc1nc(-c2ccccc2)ns1)NCC1CCCO1 (stereo not drawn) | u | x | 18.9%
COc1cc(NC(=O)CN2CCN(Cc3ccc4c(c3)OCO4)CC2)cc(OC)c1 | -0.5% | -0.8% | -0.5%
CC(=O)Nc1ccc(NC(=O)c2c(-c3ccccc3Cl)noc2C)cc1 | 1.8% | x | 8.2%
NC(=O)CC(NC(=O)Cc1ccc(Cl)cc1)c1ccc(NC2CCCCCCC2)c([N+](=O)[O-])c1 (stereo not drawn) | -12.8% | x | 33.7%
CCC1=NN(C(=O)c2ccc(C)cc2)C(O)(c2ccc(Br)cc2)C1 (stereo not drawn) | 12.6µM* | 0.2% | u
Cc1cc(N/N=C/c2c[nH]c3ccccc23)c2ccccc2n1 | -10.3% | 3.4% | -0.4%
Cc1ccc(NC(=O)c2ccccc2SCC(=O)N2CCCC2)cc1S(=O)(=O)N(C)C | 1.2% | x | 6.1%
O=C(CSC1=Nc2ccccc2C2CC=NN12)Nc1ccc2c(c1)OCO2 (stereo not drawn) | 3.6% | 3.5% | -37.4%
CCn1c(/C=C/c2c(C)n(CC)c3ccccc23)nc2ccccc2c1=O | -1.5% | 0.9% | 17.3%
C=C(C)CNC(=S)Nc1sc2c(c1C(=O)OCC)CC(C)(C)OC2 | 1.41µM* | x | 1.41µM*
CC(=O)Oc1cc2c(cc1Cl)C1(CC(c3ccccc3Cl)O2)CC(C)(C)NC(=S)N1 (stereo not drawn) | u | 2.4% | 10µM*
SMILES | VP16 counter | KinaseGlo FLuc | RORg inh
O=C(N/N=C/c1cc([N+](=O)[O-])ccc1O)c1ccc2c(c1)OCCO2 | 1.41µM* | -1.0% | 0.631µM*
CC1(C)NC(=O)N(CC(=O)OCc2cc(=O)n3cc(Br)ccc3n2)C1=O | 3.7% | 2.4% | -7.6%
C/C(=N\Nc1nc2ccccc2s1)c1cccs1 | 3.55µM* | -16.7% | 0.708µM*
CC(=O)NN1C(=O)c2ccc3c4c(ccc(c24)C1=O)C(=O)N(NC(C)=O)C3=O | 11.2µM* | x | 11.2µM*
Cc1ccc(C)c(NC(=O)CCOc2ccccc2)c1 | -0.1% | x | 16.6%
O=C(Cc1c(Cl)cccc1Cl)Nc1ccncc1Cl | 1.8% | x | -8.4%
CC(C)(C)c1ccc(-n2ncc3c2CCCC3NC(=O)CCN2CCCC2=O)cc1 (stereo not drawn) | 0.891µM* | x | 3.55µM*
COc1cccc(CCc2nnc(CCC(=O)NC(C)Cc3cccs3)o2)c1 (stereo not drawn) | 0.1% | x | 5.2%
CN1CC[C@@]2(CCCN(C(=O)c3cc(C(F)(F)F)cc(C(F)(F)F)c3)C2)C1 | 6.9% | -1.7% | -4.6%
COc1cc(C(=O)NNC(=S)NC(=O)/C=C/c2ccccc2)cc(OC)c1OC | 3.98µM* | x | 2.82µM*
Cc1nc([N+](=O)[O-])cn1Cc1cccc2ccccc12 | 3.1% | x | -4.0%
Cc1ccc2nc(SCC(=O)NC(=O)NCc3ccco3)[nH]c2c1 | 17.8µM* | -0.6% | 20.6%
CN(C)CCCN(C(=O)c1ccc2c(c1)CCCC2)c1nc2ccc(Cl)cc2s1 | u | 0.9% | u
Cc1c(/C=N/NC(N)=O)c2ccccn2c1C(=O)c1ccc(F)cc1 | -13.3% | -4.2% | 2.2%
Cc1cccnc1CN1CCN(Cc2nc(Cc3cccc(F)c3)no2)CC1 | -3.3% | 1.2% | 12.6µM*
O=C(N/N=C/c1ccccn1)C1CC1 | 10.3% | -6.3% | 15.3%
O=C(NN=C1CCCC1)c1ccc([N+](=O)[O-])cc1 | 0.1% | -3.7% | 11.2µM*
CCOC(=O)C1=C(N)N2C(=O)C(C)SC2=C(C(=O)OCC)C1c1ccc(O)cc1 (stereo not drawn) | 7.4% | x | -16.6%
COc1ccccc1/C=N/NC(=O)c1ccccc1NS(=O)(=O)c1ccc(C)cc1 | u | 0.0% | 12.6µM*
COc1ccc(Br)cc1/C=N/N1C(=O)CSC1=S | -24.2% | x | 14.1µM*
COc1ccc(C[C@@H](NS(=O)(=O)c2ccc(C(=O)O)cc2)C(=O)O)cc1 | -16.3% | x | -17.7%
Cc1nc2ccc(Cl)cc2nc(C)/c1=N\O | 8.1% | 2.0% | u
S=c1[nH]nc(-c2ccco2)n1/N=C/c1ccc(Cl)cc1Cl | 17.8µM* | 2.4% | 5.62µM*
Cc1nnc(SC2CC(=O)N(c3ccccc3)C2=O)s1 (stereo not drawn) | 1µM* | 5.8% | 1.12µM*
COc1ccc(/C=N/NC(=S)SC)cc1OC | 3.16µM* | -1.5% | 1.58µM*
SMILES | VP16 counter | KinaseGlo FLuc | RORg inh
CCOc1ccc(-c2[nH]ncc2-c2ccc(OC)c(OC)c2)c(O)c1 | u | 4.4% | u
CCN(CC)S(=O)(=O)c1cccc(C(=O)NCCCn2ccnc2)c1 | -7.7% | x | -1.3%
Fc1cccc(CCN2C(=S)NC[C@@H]2CC2CCCCC2)c1 | 6.31µM* | x | 2µM*
CC(=O)Nc1ccc(S(=O)(=O)NCCOc2ccc(Cl)cc2C)cc1 | 5.01µM* | x | u
O=C1COCCN1 | -1.7% | x | -12.8%
O=C(CN1CCN(Cc2ccccc2Cl)CC1)N/N=C/C=C/c1ccccc1[N+](=O)[O-] | u | -0.9% | u
O=c1c2cccnc2[nH]c(=S)n1CCC1=CCCCC1 | 1.58µM* | 2.4% | 0.891µM*
Cc1cc2cc(CNC(=S)Nc3ccc(OC(F)F)cc3)ccc2[nH]1 | 22.4µM* | -1.4% | 12.6µM*
Cc1ccc(C(=O)n2cnnc2N)cc1 | 5.7% | -3.0% | -26.3%
CC(C)(COP(=O)(O)OP(=O)(O)OC[C@H]1O[C@@H](n2cnc3c(N)ncnc32)[C@H](O)[C@@H]1OP(=O)(O)O)C(O)C(=O)NCCC(=O)NCCS (stereo partly drawn) | -11.5% | x | 11.0%
Cc1sc(NC(=O)CN2CCN(c3ccccn3)CC2)c(C#N)c1C | 28.1% | -0.3% | u
Cc1cc2n(n1)C(c1ccccc1)CC(c1ccc(Br)cc1)=N2 (stereo not drawn) | -8.0% | -0.6% | 31.7%
